The source of these data is PubChem BioAssay (NCATS).

Where “and” joins values, the source holds several entries; their conditions need not be identical. Equal values may be shown once. Records with an inconclusive call do not appear. Calls of active or inactive are those of the source. Calls follow the shape of the dose curve; as a rule, active = well fitted curve in the direction sought with a large enough effect; inconclusive = small, poorly fitted or top-dose-only effect, or another doubt; inactive = no such curve, though single readings can be large; an effect the other way counts as inactive or inconclusive.

A short description of assay [1]: Primary qHTS for inhibitors of nuclear receptor binding SET domain protein 2 (NSD2) in an isogenic RCH-ACV NSD2 p.E1099K mutant (9B) (AID 1645876). The note with it: RCH-ACV NSD2 E1099K (9B) viability, CellTiter-Glo, 72 h; series mostly up to 44.9 µM.
A short description of assay [2]: Primary qHTS for inhibitors of nuclear receptor binding SET domain protein 2 (NSD2) in an RCH-ACV wild type WT cells (2C) (AID 1645877). The note with it: RCH-ACV (leukaemia line) NSD2 WT (2C) viability, CellTiter-Glo, 72 h; series mostly up to 44.9 µM.
Also: nearly all actives have a fitted effect of over 70% in size.
Potency is read from the fitted curve at half-maximal effect.

As to `CC(C)CC(=O)Nc1n[nH]c2c1CN(C(=O)C1CCN(C)CC1)C2(C)C`, the Potency in assay [1] is 129 nM (active) and 662 nM (active); in assay [2] it was 580 nM (active) and 590 nM (active).

For `O=C(c1cncc(Br)c1)N1CCC(N2CCCC2)CC1`, the Potency entry in assay [1] and in assay [2] was “inactive” throughout.

Turning to `COCCOc1ccc2c(c1)ncn2-c1ccc2cccc(N3CCC(N)CC3)c2n1`, the Potency is 2.3 µM (active) and 2.09 µM (active) in assay [1]; 2.3 µM (active) and 2.35 µM (active) in assay [2].

For the compound `CC(C)[C@H](C(=O)Nc1ccc(C(=O)NO)cc1)c1ccccc1`, the Potency result in assay [1] and in assay [2] was “inactive” in each case.

Regarding `C=CC(=O)Nc1cccc(Oc2nc(Nc3ccc(N4CCN(C)CC4)cc3)ncc2Cl)c1`, the Potency in assay [1] was 728 nM (active) and 2.09 µM (active); in assay [2] it was 649 nM (active) and 1.32 µM (active).

On to `Cn1cc(-c2[nH]c3cc(NC(=O)[C@H](N)C4CCCCC4)cc4c3c2C=NNC4=O)cn1`, for which the Potency was 578 nM (active) and 833 nM (active) in assay [1]; 728 nM (active) and 742 nM (active) in assay [2].

Turning to `Cc1[nH]nc2ccc(-c3cncc(OC[C@@H](N)Cc4ccccc4)c3)cc12`, the Potency in assay [1] is 325 nM (active) and 263 nM (active); in assay [2] it was 326 nM (active) and 186 nM (active).

On to `C[C@@]12O[C@@H](C[C@]1(O)CO)n1c3ccccc3c3c4c(c5c6ccccc6n2c5c31)CNC4=O`, for which the Potency in assay [1] and in assay [2] was 66.1 nM (active) each time.
